From PubChem BioAssay
Where “and” joins values, the source holds several entries; their conditions need not be identical. Identical values can stand only once. Records with an inconclusive call do not appear. Calls of active or inactive are those of the source. Unless noted, how the calls were made is not given here.

Experiments:
[1] = compounds altering circadian rhythm period length – cell-based, LOPAC library, luminescence reporter (AID 2774); conditions: circadian reporter cells, at 7 µM, actives lie on both sides;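 further: values are relative to mean of DMSO wells on each plate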
[2] = tested on: Hepatitis C virus NS3 helicase; experiment: blockers of NS3h binding to ssDNA – biochemical, fluorescence polarization, LOPAC1280 library, primary screen (AID 687035; in the data active means inhibition above about 37%); conditions: Purified HCV NS3 helicase, Cy5-dT15 ssDNA binding fluorescence polarization; stronger effect = higher value; concentration not given here
[3] = compounds altering Cy5-DNA-NS3h complex signal – biochemical, LOPAC1280, artefact control for HCV NS3 helicase inhibitor project (AID 687037); conditions: Cy5-DNA-NS3h complex fluorescence interference counterscreen
[4] = tested on: Aerobactin synthetase IucA (Klebsiella pneumoniae, hypervirulent); experiment: biochemical IucA inhibition screen of LOPAC library by absorbance (AID 1346212); conditions: IucA enzyme assay, absorbance (OD) readout; stronger effect = lower value;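 tested at 8 µM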;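 further: 100% = no compound wells and 0% = no enzyme wells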
[5] = viability loss with induced miR-34 in A549 – imaging, A549 dox-inducible miR-34, nuclei and caspase counts, primary screen (AID 1347080;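 active means compounds whose cell count with miR-34 switched on is under 0.7 times the count with it off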); conditions: A549 miR-34 inducible, Hoechst nuclei count, 48 h
[6] = blockers of cellular phospholipid synthesis – cell-based, LOPAC library, screen 4, primary screen (AID 1347384); conditions: animal cells, phospholipid biosynthesis inhibition screen; at 10 µM
[7] = MELAS cybrid and Rieske KO viability enhancers – cell-based, MELAS cybrids, Rieske KO mouse fibroblasts, CellTiter-Glo, primary screen (AID 1508586;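 active means mean z-score across replicates of 1.96 or higher in either the MELAS or the Rieske mutant cell line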;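 further: z relative to plate mean and SD of compound and empty wells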); conditions: low glucose
[8] = galactose survival enhancers in mitochondrial complex I cybrids – cell-based, galactose medium, ATP luminescence, primary screen (AID 1645843;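 active means z-score of at least 1.8 in each of two replicates, scored against plate mean and spread of sample wells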;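 further: positive z means more ATP and so rescue of galactose-driven cybrid death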); conditions: complex I mutant cybrid cells, 72 h, stronger effect = higher value
[9] = P. berghei load reduction in hepatocytes – cell-based, HepG2, luciferase luminescence, HepG2 viability, primary screen (AID 624349; in the data active means parasite load remaining mostly below about 12%, no sharp cut-off; inactive means mostly above about 10%;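 further: 100% = mean of DMSO negative control wells on the same plate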); conditions: P. berghei liver stage in HepG2, luciferase luminescence, concentration not given here; parasite load remaining: stronger effect = lower value; viability: measured here: HepG2 viability without parasites
[10] = compounds altering viability of human ES cells (AID 493140); conditions: human embryonic stem cell survival screen; stronger effect = higher value;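 further: cells exposed to compounds for four days before counting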
[11] = viability loss in pontine glioma line – cell-based, SU-DIPG-XVII, MIPE5.0, CellTiter-Glo, qHTS, dose response (AID 1347060; cut-off not given, nearly all actives have AC50 up to about 26 µM;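 further: cells exposed to compound for 48 hours before viability readout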); conditions: CellTiter-Glo ATP luminescence
[12] = viability loss in pontine glioma line – cell-based, SU-DIPG-XIII, MIPE4.0, CellTiter-Glo, qHTS, dose response (AID 1347061; cut-off not given, nearly all actives have AC50 up to about 37 µM;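 further: cells exposed to compound for 48 hours before readout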); conditions: CellTiter-Glo ATP luminescence
[13] = viability loss in pontine glioma line – cell-based, SU-DIPG-IV, MIPE4.0, CellTiter-Glo, qHTS, dose response (AID 1347063; cut-off not given, nearly all actives have AC50 up to about 30 µM;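 further: compound exposure lasted 48 hours before the viability readout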); conditions: CellTiter-Glo ATP luminescence
[14] = viability loss in pontine glioma line – cell-based, SU-DIPG-XXV, MIPE5.0, CellTiter-Glo, qHTS, dose response (AID 1347065; cut-off not given, nearly all actives have AC50 up to about 26 µM;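 further: cells exposed to compound for 48 hours before ATP readout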); conditions: CellTiter-Glo ATP luminescence
[15] = growth inhibition of DIPG cells – cell-based, MIPE4.0 library, CellTiter-Glo luminescence, qHTS (AID 1347066; cut-off not given, nearly all actives have AC50 up to about 30 µM;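 further: cells exposed to compound for 48 hours before readout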); conditions: SU-DIPG-VI viability, CellTiter-Glo ATP luminescence
[16] = JHH-DIPG-1 glioma cell viability, MIPE5.0 library, CellTiter-Glo luminescence, qHTS (AID 1347067; cut-off not given, nearly all actives have AC50 up to about 26 µM;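 further: cells exposed to compound for 48 hours before readout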); conditions: JHH-DIPG-1 glioma viability, CellTiter-Glo ATP luminescence
[17] = chitosan synthesis blockers in C. neoformans – flow cytometry, Cibacron Brilliant Red staining (AID 1347148); conditions: Cryptococcus neoformans chitosan, stronger effect = lower value; at 10 µM unless noted;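 further: compound exposure lasted three days at 37 degrees C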
[18] = measured here: relative caspase fold change +Dox/-Dox
[19] = measured here: total cells with miR-34 induction, stronger effect = lower value
[20] = measured here: total cells without miR-34 induction
[21] = MELAS cybrid survival, CellTiter-Glo 48 h, stronger effect = higher value
[22] = Rieske KO mouse fibroblast survival, CellTiter-Glo 72 h

## NCCc1ccc(S(=O)(=O)F)cc1
[1]
  period change: -0.1 h (inactive)
[2]
  inhibition: -2% (inactive)
[3]
  fluorescence ratio (interference): 0.9 (inactive)
[4]
  remaining activity: 99.4% (inactive)
[5]; stronger effect = lower value
  fold change: 1.01 (inactive) and 0.94 (inactive)
[5]; [18]
  fold change: 0.956 and 0.406
[5]; [19]
  cell count: 10400 and 7770
[5]; [20]
  cell count: 10400 and 8270
[6]
  outcome: inactive
[7]; [21]
  z-score: -0.305 (inactive)
[7]; [22]
  z-score: -1.62
[8]
  z-score: 0.125 (inactive)

## CCCn1c(=O)c2[nH]c(C3CCCC3)nc2n(CCCOC(=O)c2ccc(S(=O)(=O)F)cc2)c1=O
[1]
  period change: -0.07 h (inactive)
[2]
  inhibition: -3% (inactive)
[3]
  fluorescence ratio (interference): 1 (inactive)
[4]
  remaining activity: 102% (inactive)
[5]; stronger effect = lower value
  fold change: 0.972 (inactive)
[5]; [18]
  fold change: 1.12
[5]; [19]
  cell count: 6100
[5]; [20]
  cell count: 6280
[6]
  outcome: inactive
[8]
  z-score: -0.865 (inactive)

## CC12NC(Cc3ccccc31)c1ccccc12 (stereo unspecified)
[1]
  period change: 0.25 h (inactive)
[9]
  parasite load remaining: 63.2% (inactive)
  viability: 167%
[2]
  inhibition: -3% (inactive)
[3]
  fluorescence ratio (interference): 0.9 (inactive)
[4]
  remaining activity: 120% (inactive)
[5]; stronger effect = lower value
  fold change: 1.01 (inactive) and 0.879 (inactive)
[5]; [18]
  fold change: 1.28 and 2.22
[5]; [19]
  cell count: 10300 and 11700
[5]; [20]
  cell count: 10100 and 13300
[6]
  outcome: inactive
[8]
  z-score: -0.15 (inactive)

## CNCCc1c[nH]c2ccc(O)cc12
[1]
  period change: 0.02 h (inactive)
[2]
  inhibition: -6% (inactive)
[3]
  fluorescence ratio (interference): 0.9 (inactive)
[4]
  remaining activity: 121% (inactive)
[5]; stronger effect = lower value
  fold change: 1.03 (inactive)
[5]; [18]
  fold change: 1.46
[5]; [19]
  cell count: 10900
[5]; [20]
  cell count: 10600
[6]
  outcome: inactive
[8]
  z-score: 0.2 (inactive)

## NC(=O)c1ccc(OCC(O)CN2CC=C(c3ccc(F)cc3)CC2)cc1 (stereo unspecified)
[1]
  period change: 0.145 h (inactive)
[2]
  inhibition: -1% (inactive)
[3]
  fluorescence ratio (interference): 0.9 (inactive)
[4]
  remaining activity: 103% (inactive)
[5]; stronger effect = lower value
  fold change: 1.01 (inactive)
[5]; [18]
  fold change: 1.9
[5]; [19]
  cell count: 9620
[5]; [20]
  cell count: 9570
[6]
  outcome: inactive
[8]
  z-score: -0.85 (inactive)

## NC(=O)CN1CC(O)CC1=O (stereo unspecified)
[1]
  period change: 0.03 h (inactive)
[2]
  inhibition: -2% (inactive)
[3]
  fluorescence ratio (interference): 1 (inactive)
[4]
  remaining activity: 115% (inactive)
[5]; stronger effect = lower value
  fold change: 1.04 (inactive) and 0.877 (inactive)
[5]; [18]
  fold change: 1.56 and 1.01
[5]; [19]
  cell count: 10800 and 8840
[5]; [20]
  cell count: 10500 and 10100
[6]
  outcome: inactive
[7]; [21]
  z-score: -0.221 (inactive)
[7]; [22]
  z-score: -0.154
[8]
  z-score: 0.605 (inactive)

## CCn1cnc2c(Nc3cccc(Cl)c3)nc(N[C@@H]3CCCC[C@@H]3N)nc21
[1]
  period change: 0.275 h (inactive)
[9]
  parasite load remaining: 33.4% (inactive)
  viability: 108%
[2]
  inhibition: -2% (inactive)
[3]
  fluorescence ratio (interference): 0.9 (inactive)
[4]
  remaining activity: 98.9% (inactive)
[5]; stronger effect = lower value
  fold change: 0.982 (inactive)
[5]; [18]
  fold change: 0.968
[5]; [19]
  cell count: 797
[5]; [20]
  cell count: 812
[6]
  outcome: inactive
[8]
  z-score: -1.48 (inactive)

## COC[C@H]1OC(=O)c2coc3c2[C@@]1(C)C1=C(C3=O)C2CCC(=O)[C@@]2(C)C[C@H]1OC(C)=O (stereo partly specified)
[1]
  period change: -0.52 h (inactive)
[10]
  survival: 37.8 (inactive)
[2]
  inhibition: -1% (inactive)
[3]
  fluorescence ratio (interference): 1 (inactive)
[4]
  remaining activity: 109% (inactive)
[11]
  AC50: 5.25 µM (active)
[12]
  AC50: 23.5 µM (active)
[13]
  AC50: 3.72 µM (active)
[14]
  AC50: 2.63 µM (active)
[15]
  AC50: 18.7 µM (active)
[16]
  AC50: 4.17 µM (active)
[5]; stronger effect = lower value
  fold change: 1.01 (inactive)
[5]; [18]
  fold change: 1.88
[5]; [19]
  cell count: 3350
[5]; [20]
  cell count: 3320
[6]
  outcome: inactive
[8]
  z-score: 0.165 (inactive)

## CCCn1c(C)c(C(=O)c2cccc3ccccc23)c2ccccc21
[4]
  remaining activity: 107% (inactive)
[5]; stronger effect = lower value
  fold change: 0.889 (inactive)
[5]; [18]
  fold change: 1.38
[5]; [19]
  cell count: 5580
[5]; [20]
  cell count: 6280

## CC(C)(C)c1cc(C=C(C#N)C#N)cc(C(C)(C)C)c1O
[1]
  period change: 1.05 h (inactive)
[10]
  survival: 76 (inactive)
[2]
  inhibition: 0% (inactive)
[3]
  fluorescence ratio (interference): 1 (inactive)
[4]
  remaining activity: 101% (inactive)
[5]; stronger effect = lower value
  fold change: 1.14 (inactive) and 1.05 (inactive) and 0.984 (inactive)
[5]; [18]
  fold change: 0.636 and 2.12 and 0.899
[5]; [19]
  cell count: 1430 and 1570 and 1940
[5]; [20]
  cell count: 1250 and 1490 and 1970
[17]
  fold fluorescence: 9.17 [at 177.1 µM] (inactive)
[6]
  outcome: active
[7]; [21]
  z-score: 0.224 (inactive)
[7]; [22]
  z-score: -0.362
[8]
  z-score: -1.27 (inactive)

## NC(Cc1cc(O)c(O)cc1O)C(=O)O (stereo unspecified)
[1]
  period change: 0.12 h (inactive)
[2]
  inhibition: 22% (inactive)
[3]
  fluorescence ratio (interference): 0.9 (inactive)
[4]
  remaining activity: 96.6% (inactive)
[5]; stronger effect = lower value
  fold change: 1.05 (inactive)
[5]; [18]
  fold change: 0.814
[5]; [19]
  cell count: 9010
[5]; [20]
  cell count: 8570
[6]
  outcome: inactive
[8]
  z-score: -0.345 (inactive)

## CC1(C(=O)O)C2CCC(O2)C1(C)C(=O)O (stereo unspecified)
[1]
  period change: 0.3 h (inactive)
[10]
  survival: 0.417 (inactive)
[2]
  inhibition: -5% (inactive)
[3]
  fluorescence ratio (interference): 1 (inactive)
[4]
  remaining activity: 118% (inactive)
[5]; stronger effect = lower value
  fold change: 0.789 (inactive)
[5]; [18]
  fold change: 1.91
[5]; [19]
  cell count: 286
[5]; [20]
  cell count: 362
[6]
  outcome: inactive
[8]
  z-score: -1.46 (inactive)

## Cc1c(C(=O)c2cccc3ccccc23)c2cccc3c2n1[C@H](CN1CCOCC1)CO3
[1]
  period change: -0.065 h (inactive)
[10]
  survival: 106 (inactive)
[2]
  inhibition: -8% (inactive)
[3]
  fluorescence ratio (interference): 1 (inactive)
[4]
  remaining activity: 99.8% (inactive)
[13]
  AC50: 9.35 µM (active)
[5]; stronger effect = lower value
  fold change: 0.941 (inactive) and 0.94 (inactive)
[5]; [18]
  fold change: 1.39 and 1.17
[5]; [19]
  cell count: 5730 and 5540
[5]; [20]
  cell count: 6090 and 5900

## Cc1sc2ccccc2c1CC1=NCCN1
[1]
  period change: 0.055 h (inactive)
[2]
  inhibition: -3% (inactive)
[3]
  fluorescence ratio (interference): 0.9 (inactive)
[4]
  remaining activity: 99.1% (inactive)
[5]; stronger effect = lower value
  fold change: 1.03 (inactive)
[5]; [18]
  fold change: 1.95
[5]; [19]
  cell count: 9870
[5]; [20]
  cell count: 9550
[6]
  outcome: inactive
[8]
  z-score: -0.09 (inactive)

## CCC(C)N(C)C(=O)c1cc2ccccc2c(-c2ccccc2Cl)n1 (stereo unspecified)
[4]
  remaining activity: 116% (inactive)

## NCC(CP(=O)(O)O)c1ccc(Cl)cc1 (stereo unspecified)
[1]
  period change: 0.02 h (inactive)
[2]
  inhibition: -1% (inactive)
[3]
  fluorescence ratio (interference): 1 (inactive)
[4]
  remaining activity: 107% (inactive)
[5]; stronger effect = lower value
  fold change: 1 (inactive)
[5]; [18]
  fold change: 1.21
[5]; [19]
  cell count: 9470
[5]; [20]
  cell count: 9430
[6]
  outcome: inactive
[8]
  z-score: 0.615 (inactive)
